PLK1 PBD block: inhibitors of human PLK1 polo-box domain binding; actives 2.8% (n = 360,000); P53350; AID 720504; Plk1 PBD binding of FITC phosphopeptide, fluorescence polarization; Potency, µM, without a hit: max response, negative = inhibition, usual class: inhibitors; also: series mostly up to about 57 µM; % is scaled to controls: 0 for no effect and ±100 for the full control effect; nearly all actives have a fitted effect of over 65% in size
G9a block: G9a (human) methyltransferase inhibition; G9a H3K9 monomethylation, AlphaScreen, 2 h; Potency, µM (titrated, usually from 102 µM), inactives show at the highest dose activity, negative = inhibition, usual class: inhibitors; actives 8.8% (n = 350,000); AID 504332; also: % is scaled to controls: 0 for no effect and ±100 for the full control effect; nearly all actives have a fitted effect of over 75% in size
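Step 1: enzyme (final 20 nM) with compound, 15 min RT. Step 2: substrate peptide 500 nM and SAM 20 uM, 2 h RT. Step 3: anti-H3K9me1 antibody and AlphaScreen beads, 10 min, then plate read.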
BAZ2B inh: inhibitors of human BAZ2B bromodomain; Q9UIF8; AlphaScreen BAZ2B-H3K14Ac peptide displacement; Potency, µM (titrated, usually from 114 µM), inactives show at the highest dose activity change, negative = inhibition, hits mostly inhibitors; actives 4.4% (n = 360,000); AID 504333; also: % is scaled to controls: 0 for no effect and ±100 for the full control effect; nearly all actives have a fitted effect of over 60% in size
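BAZ2B 50 nM plus b-H3(5-23)K14Ac 50 nM, PBS pH 7.4/0.01% Tween-20, 30 min RT; compound added (max 110 uM), 30 min RT; streptavidin donor/Ni-chelate acceptor beads 10 ug/mL final, 20 min dark; AlphaScreen read.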
VDR inh: inhibitors of human vitamin D receptor; VDR-SRC2-3 peptide fluorescence polarization, 2 h; AID 504847; Potency, µM, without a hit: max response, negative = inhibition, most hits filed as inhibitors; actives 0.93% (n = 400,000); also: % is scaled to controls: 0 for no effect and ±100 for the full control effect
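The screen uses fluorescence polarization to detect compounds that interfere with recruitment of the SRC2-3 coactivator peptide to VDR; plates are read after 2 h at room temperature.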
JMJD2A Tudor: blocks the human JMJD2A Tudor domain; O75164; AlphaScreen JMJD2A-Tudor / H3K4me3 peptide binding; Potency, µM (titrated, usually from 114 µM), without a hit: top-dose activity change, negative = inhibition, usual class: inhibitors; actives 4.4% (n = 390,000); AID 504339; also: % is scaled to controls: 0 for no effect and ±100 for the full control effect; nearly all actives have a fitted effect of over 50% in size
Target sequence (O75164 whole entry, looked up, the tested form may be a part): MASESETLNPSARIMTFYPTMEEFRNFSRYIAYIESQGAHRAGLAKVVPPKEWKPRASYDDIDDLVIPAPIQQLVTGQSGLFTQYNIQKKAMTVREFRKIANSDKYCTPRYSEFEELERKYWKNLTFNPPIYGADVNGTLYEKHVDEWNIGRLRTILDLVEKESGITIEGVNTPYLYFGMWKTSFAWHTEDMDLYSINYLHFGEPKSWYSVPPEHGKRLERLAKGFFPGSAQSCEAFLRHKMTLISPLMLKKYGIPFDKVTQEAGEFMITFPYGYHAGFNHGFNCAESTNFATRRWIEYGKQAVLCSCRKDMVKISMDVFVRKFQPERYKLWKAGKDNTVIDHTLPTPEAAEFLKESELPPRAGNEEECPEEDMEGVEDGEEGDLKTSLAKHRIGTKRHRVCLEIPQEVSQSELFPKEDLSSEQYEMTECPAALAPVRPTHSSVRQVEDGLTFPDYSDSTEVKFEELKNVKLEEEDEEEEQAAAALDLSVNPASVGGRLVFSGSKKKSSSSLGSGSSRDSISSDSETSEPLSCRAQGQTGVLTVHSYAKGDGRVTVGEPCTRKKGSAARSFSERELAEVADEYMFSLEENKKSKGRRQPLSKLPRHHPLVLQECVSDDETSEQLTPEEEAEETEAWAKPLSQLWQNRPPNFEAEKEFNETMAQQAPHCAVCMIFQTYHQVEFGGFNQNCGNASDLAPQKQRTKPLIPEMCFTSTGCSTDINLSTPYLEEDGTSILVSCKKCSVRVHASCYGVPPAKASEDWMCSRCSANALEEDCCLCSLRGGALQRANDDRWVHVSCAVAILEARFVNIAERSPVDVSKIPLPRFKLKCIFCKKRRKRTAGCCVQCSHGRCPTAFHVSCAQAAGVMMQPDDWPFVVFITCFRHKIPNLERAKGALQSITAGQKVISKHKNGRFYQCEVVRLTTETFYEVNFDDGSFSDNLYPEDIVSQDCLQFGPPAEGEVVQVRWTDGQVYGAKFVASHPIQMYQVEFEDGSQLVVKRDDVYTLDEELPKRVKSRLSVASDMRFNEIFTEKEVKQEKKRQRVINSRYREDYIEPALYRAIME
HP1b binding inh: inhibitors of HP1-beta chromodomain binding to methylated histone tails; P83916; AlphaScreen HP1-beta / biotin-H3K9me3 peptide binding; Potency, µM (series often up to 114 µM), inactives show at the highest dose activity change, negative = inhibition, actives largely listed as inhibitors; actives 0.56% (n = 390,000); also: nearly all actives have a fitted effect of over 70% in size
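HP1-beta protein (50 nM final) preincubated 30 min at room temperature with biotinylated H3(1-18)K9me3 peptide (50 nM) in PBS pH 7.4, 0.01% Tween-20, then compound added for 30 min. AlphaScreen streptavidin donor/nickel chelate acceptor beads (10 ug/mL final), 30 min dark, luminescence read.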
* = called active by the depositor; ? = inconclusive; / = no result given; [ ] = remark or other dose. In the library only some 11% were active in any assay of this set; here they are far more common. Calls follow the shape of the dose curve; as a rule, active = well fitted curve in the direction sought with a large enough effect; inconclusive = small, poorly fitted or top-dose-only effect, or another doubt; inactive = no such curve, though single readings can be large; an effect the other way counts as inactive or inconclusive. Potency is read from the fitted curve at half-maximal effect.

SMILES	PLK1 PBD block	G9a block	BAZ2B inh	VDR inh	JMJD2A Tudor	HP1b binding inh
CN(C)CCCN(C(=O)CCOc1ccccc1)c1nc2ccc(F)cc2s1	?	28µM*	/	?	-24%	17%
O=C1C=C(N2CCOCC2)c2ccccc2C1=O	-18%	?	-38%	?	-15%	-2%
CCOC(=O)c1c(NC(=O)CC)sc(C(=O)NC2CCCC2)c1C	-12%	19%	2%	6%	-22%	9%
Cc1cc(=O)oc2cc(NC(=O)c3ccccc3Cl)ccc12	-7%	21%	-10%	-14%	0%	9%
COc1cccc(/C=N/NC(=O)COc2cccc3cccnc23)c1O	-9%	0%	-16%	13%	-16%	50%
CCCCCC(=O)Nc1nc(C)c(-c2csc(Nc3ccccc3OC)n2)s1	-1%	?	?	-9%	?	-12%
Cc1nc2[nH]c(=O)n(O)c(=O)c2s1	0%	/	/	2%	7.9µM*	8%
COc1cccc(OCc2cc(/C=N/Nc3ccc(C(=O)O)cc3)ccc2OC)c1	?	?	56µM*	-20%	56µM*	16%
Cc1nc(NS(=O)(=O)c2cccs2)c2c3c(sc2n1)CCC3	-18%	79µM*	?	10%	-5%[57.1 µM]	56%
COc1cc2ncc(C(=O)c3ccccc3)c(N3CCN(Cc4ccccc4)CC3)c2cc1OC	3%	35µM*	?	-2%	22µM*	?
COc1ccc(CC(=O)Nc2sc3c(c2C(=O)Nc2ccccc2)CCCCC3)cc1	/	-40%[59 µM]	-5%	10%	-12%	30%
COC(=O)Cc1c(C)c2c(OCc3nn[nH]n3)cc(C)cc2oc1=O	-3%	45µM*	-7%	-8%	-30%	24%
O=C(CSc1cccc(C(F)(F)F)c1)NC(=O)NCc1ccco1	-27%	11%[59 µM]	50µM*	-8%	79µM*	-1%
COc1ccccc1CNCc1ccc2c(c1)OCO2	-4%	/	/	/	/	/
CCOc1c(Cl)cc(CNC(C)(C)CC(C)(C)C)cc1OC	-9%	-8%[2.33 µM]	6%	-6%	-1%	28%
CCn1c(SCC(=O)NCCc2ccccc2)nc2sc3c(c2c1=O)CCN(C)C3	-8%	?	0%	2%	-14%	17%
Cc1[nH]n(C(N)=S)c(=O)c1N=Nc1ccc2ccccc2c1	-1%	32µM*	25µM*	?	45µM*	?
O=C(NCC1CCOCC1)C1CCC(=O)N(Cc2cccc(C(F)(F)F)c2)C1 (stereo not given)	-19%	-11%	-2%	-15%	-16%	67%
Cc1cccc(OCCN2C(=O)c3ccccc3C2=O)c1	3%	93%	47%	14%	70%	123%
O=C(CCCN1C(=O)C(c2ccccc2)Oc2cccnc21)Nc1ccccc1C(F)(F)F (stereo not given)	/	4%[59 µM]	-16%	9%	3%	46%
O=C(O)c1c(-c2ccccc2)oc2ccc(OCc3ccc(Cl)c(Cl)c3)cc12	/	-17%[59 µM]	?	?	-26%	?
COc1cc(/C=N/NS(=O)(=O)c2ccc(C)c([N+](=O)[O-])c2)cc([N+](=O)[O-])c1O	-5%	40µM*	50µM*	7%	-24%	-6%
S=c1[nH]nc(-c2ccncc2)n1/N=C/C=C/c1ccccc1	-26%	?	-31%	-7%	4.5µM*	?
CN(Cc1ccco1)c1cc(-c2ccc3c(c2)OCO3)ncn1	/	2%[0.501 µM]	/	22µM*	/	/
O=C(CSc1cn[nH]n1)Nc1ccc(O)c(C(=O)O)c1	?	13µM*	-14%	17%	-19%	25%
Cc1ccc(Cn2ncc3c(NCCN(C)C)ncnc32)cc1	-16%	50µM*	-4%	-23%	-22%	17%
